From PubChem
RORg inh: ROR gamma (mouse) transcription inhibition | Drosophila S2 Gal4-RORgamma UAS-luciferase reporter, 20 h | Potency, µM (doses to about 53.6 µM), for inactives: at the top dose activity change, negative = inhibition, hits mostly inhibitors | P51450 | 310,000 tested, 5.4% active; also: potency is read from the fitted curve at half-maximal effect; nearly all actives have a fitted effect of over 60% in size
Target sequence (P51450 whole entry, looked up, the tested form may be a part): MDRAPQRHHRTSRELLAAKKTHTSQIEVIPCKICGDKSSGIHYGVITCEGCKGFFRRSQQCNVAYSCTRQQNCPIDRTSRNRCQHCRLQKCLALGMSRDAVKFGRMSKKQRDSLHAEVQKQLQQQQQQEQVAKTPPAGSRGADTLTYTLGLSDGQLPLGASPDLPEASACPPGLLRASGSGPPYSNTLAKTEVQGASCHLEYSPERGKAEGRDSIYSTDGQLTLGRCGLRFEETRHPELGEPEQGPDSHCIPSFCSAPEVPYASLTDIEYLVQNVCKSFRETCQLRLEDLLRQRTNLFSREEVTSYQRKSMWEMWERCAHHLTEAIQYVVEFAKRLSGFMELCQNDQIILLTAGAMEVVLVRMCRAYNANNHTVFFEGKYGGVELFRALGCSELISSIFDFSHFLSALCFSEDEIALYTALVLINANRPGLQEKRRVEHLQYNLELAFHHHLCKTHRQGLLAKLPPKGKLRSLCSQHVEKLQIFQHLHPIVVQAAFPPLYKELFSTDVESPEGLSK
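Stably transfected Drosophila Schneider cells are the test system, with ROR gamma fused to Gal4 and luciferase under UAS control; luminescence is read after 20 hr of 700 uM copper sulfate induction at ambient temperature.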
IL1B secr inh: inhibitors of inflammasome signaling (IL-1 beta secretion) | THP-1 LPS/ATP IL-1B secretion, AlphaLISA, 16 h; hits give low values | activity change, % at 57.5 µM | 360,000 tested, 4.7% active | AID 743279; in the data active = activity change below about -50%; inconclusive = mostly about -30% to -49%
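Secreted IL-1B measured by AlphaLISA bead assay after 16 h compound exposure of THP-1 cells; compounds (final up to 57.5 uM) added 1 h before LPS (250 ng/mL) and ATP (1.25 mM) stimulation; lower signal means less secretion.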
DT40 TDP1 no CPT: qHTS for Inhibitors of human tyrosyl-DNA phosphodiesterase 1 (TDP1): qHTS in cells in absence of CPT | DT40 Tdp1-/- hTDP1 cells, no CPT, ATP luminescence, 48 h | Potency, µM (titrated, usually from 46.2 µM), for the others: top-dose activity change, negative = growth inhibition, hits mostly inhibitors | 420,000 tested, 15% active | AID 686978, 2013; also: potency is read from the fitted curve at half-maximal effect; nearly all actives have a fitted effect of over 55% in size
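DT40 Tdp1-/-;hTDP1 cells, no CPT (DMSO vehicle only), 400 cells/well; compounds pin-transferred; ≥48 hr, 37 °C; CellTiter-Glo 30 min RT dark, luminescence read.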
ELG1 DNA repair: ELG1-dependent DNA repair inhibition; HEK293T ELG1-luciferase reporter, luminescence, 16 h; DNA damage induced by 5-fluorouridine; Potency, µM (top dose mostly 46.1 µM), inactives show at the highest dose activity change, negative = inhibition, most hits filed as inhibitors; 330,000 tested, 2.3% active; AID 504467; also: potency is read from the fitted curve at half-maximal effect; nearly all actives have a fitted effect of over 55% in size
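HEK293T cells expressing luciferase-tagged ELG1 (2,000/well) received 5-Fluorouridine plus compound or DMSO for 16 hr at 37 °C. Luciferase was read by ONE-Glo luminescence after 30 min at room temperature.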
Gal4-VP16 FLuc: Gal4-VP16 reporter inhibition counter-screen | Drosophila S2 Gal4-VP16 UAS-luciferase, luminescence, 20 h | AID 2546 | Potency, µM (top dose mostly 53.6 µM), inactives show top-dose activity, negative = inhibition, hits mostly inhibitors | 310,000 tested, 3.5% active;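 also: Gal4-VP16 expression switched on by copper sulfate through the metallothionein promoter; potency is read from the fitted curve at half-maximal effect; nearly all actives have a fitted effect of over 50% in size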
DT40 TDP1 CPT: growth inhibition of DT40 Tdp1-/-;hTDP1 cells with camptothecin (screen for TDP1 inhibitors). chicken DT40 Tdp1-/-;hTDP1 cells + 20 nM CPT, ATP luminescence, 48 h. Potency, µM (top dose mostly 46.2 µM), for inactives: at the top dose activity change, negative = growth inhibition, most hits filed as inhibitors. 420,000 tested, 12% active. AID 686979; also: potency is read from the fitted curve at half-maximal effect; nearly all actives have a fitted effect of over 55% in size
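Cell growth measured by CellTiter-Glo luminescence after a minimum 48 h, 37 C compound exposure with 20 nM CPT in Tdp1-knockout DT40 cells stably expressing hTDP1, seeded 400/well; qHTS titration format.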
* hit, by the source's call; ? = inconclusive; . = no result given; [ ] = dose if it differs, or a comment. This is a sample that favours compounds with a hit; in the whole collection about 21% have one here. Unless noted, calls follow the shape of the dose curve; as a rule, active = well fitted curve in the direction sought with a large enough effect; inconclusive = small, poorly fitted or top-dose-only effect, or another doubt; inactive = no such curve, though single readings can be large; an effect the other way counts as inactive or inconclusive. % is scaled to controls: 0 for no effect and ±100 for the full control effect.

SMILES	RORg inh	IL1B secr inh	DT40 TDP1 no CPT	ELG1 DNA repair	Gal4-VP16 FLuc	DT40 TDP1 CPT
COc1ccc(CCNC(=O)c2ccc3c(c2)sc2nc(-c4ccccc4)cn23)cc1OC	.	.	7.31µM*	.	.	5.17µM*
COc1ccc(C2=NN(C(=O)CSc3nccn3C)C(c3ccco3)C2)cc1 (configuration not stated)	.	-26.4	?	-28.7%	.	18.4µM*
CN1C(=O)Cc2cc(S(=O)(=O)CCC(=O)Nc3ccc(OC(F)(F)F)cc3)ccc21	.	.	-7.8%	.	.	4.6%
O=C(CCCCCCCCC(=O)N1CCCCC1)N1CCCCC1	.	26.8	?	.	.	?
COc1ccc2cc(CN(C)C(=O)CN3C(=O)NC4(CCCC4)C3=O)ccc2c1	.	-15.5	23.1µM*	.	.	?
CN1CCN(C(=O)CCN2C(=O)/C(=C\c3ccc(F)cc3)SC2=S)CC1	.	-99.2*	14.6µM*	-10.9%	.	18.4µM*
O=c1cc(-c2ccccc2)oc2cc(O)ccc12	7.2%	-23.7	?	.	-1.7%	?
O=C(CCc1nnc(C2(c3ccc(Cl)cc3)CCC2)o1)N1CCCC1	32.3%	8.5	-12.6%	?	-1.4%	-18.2%
O=C(CSc1nc(C2CCCCC2)nc2ccccc12)N1CCCC1	-32.9%	-80.9*	?	1.5%	21.7%	?
COc1ccc([C@H]2/C=C\CN(S(=O)(=O)c3ccc(C)cc3)[C@@H](C)C(=O)N2Cc2ccc(F)cc2)cc1	.	26.0	?	.	.	18.4µM*
O=c1[nH]c(SCc2cccc(Cl)c2)nc2c1CCC2	.	.	-19.4%	.	.	-28.7%
CCOC(=O)/C(C#N)=C1\Nc2ccccc2N=C1N(CC(C)C)CC(C)C	-5.5%	-58.8*	18.4µM*	-11.7%	5.2%	?
C[C@@H](NC(=O)[C@@H]1CCCN1C(=O)[C@@H]1CCCN1C(=O)c1ccccc1)c1ccccc1	.	10.4	4.8%	.	.	-18.3%
Cc1ccc(CNC(=O)c2ccc(CSCc3c(F)cccc3Cl)o2)cc1	.	.	-14.3%	.	.	-29.8%
COc1cccc(NC(=O)c2cc3c(=O)n4ccccc4nc3n(CC(C)C)c2=N)c1	2.4%	1.8	5.8µM*	?	6.1%[10 µM]	6.51µM*
O=C(Cc1ccc(Cl)cc1)Nc1cccc(S(=O)(=O)Nc2ccccc2F)c1	?	-12.2	?	-15.7%	-15.9%	-6.6%
O=[N+]([O-])c1cccc(S(=O)(=O)N2CCCCC2)c1	6.5%	-0.8	-16.0%	1.6%	-3.3%	-13.9%
COc1cc(-c2nc(-c3cccnc3)no2)cc(OC)c1OC	-1.9%	-2.6	?	23.1µM*	-8.4%	?
CCCCCCCN(CCCCCCC)c1ccc(/C=C/c2ccnc3ccccc23)cc1	.	.	-14.6%	.	.	-22.2%
CCn1cc(SCC(=O)N2CCc3ccccc32)c2ccccc21	?	-2.0	20.6µM*	21.5%	5.0%	?
COc1cccc(C(=O)Nc2ccccc2)c1	14.8%	-20.9	-11.7%	?	3.7%	-0.6%
CC(C)Oc1ccc(NC(=O)c2ccncc2)cc1	30.9%	-14.8	?	-9.8%	-4.0%	-23.5%
CS(=O)(=O)N(CC(O)CON=C1c2ccccc2-c2ccccc21)c1ccc(F)cc1 (configuration not stated)	?	-5.8	?	.	-14.4%	-22.0%
Cc1nnc(NC(=O)CSc2nccn2C)s1	-40.7%	45.7	-5.4%	16.2%	-2.7%	-1.8%
CCCOc1ccc(NC(=O)CC2C(=O)N(Cc3ccccc3)C(=S)N2Cc2cccs2)cc1 (configuration not stated)	?	?	20.6µM*	?	1.0%	9.2µM*
SMILES	RORg inh	IL1B secr inh	DT40 TDP1 no CPT	ELG1 DNA repair	Gal4-VP16 FLuc	DT40 TDP1 CPT
O=C(N/N=C/c1cc([N+](=O)[O-])ccc1O)c1cccc2cc[nH]c12	1.41µM*	231.6	4.11µM*	4.61µM*	3.55µM*	6.51µM*
O=C(NCc1cccnc1)Nc1ccc(Br)cc1	15.9%	-13.2	12.5%	?	13.0%	10.2%
Cc1cc(NC(=O)c2ccc3nccnc3c2)ccc1Br	.	9.3	?	?	.	?
COc1ccc(C2=Nn3c(nnc3-c3ccccc3C)SC2)cc1OC	-11.2%	.	.	.	-3.2%	.
FC(F)(F)c1ccnc(NCc2ccc(Cl)cc2)n1	-8.8%	-55.3*	-28.6%	0.3%	-4.9%	-15.6%
O=C(CCN1C(=O)/C(=C/c2ccc(F)cc2)SC1=S)NCCc1ccc(O)cc1	2.6%	2.7	?	1.9%	-9.1%	-12.5%
O=C1COc2ccc(C(=O)COC(=O)c3cc(S(=O)(=O)N4CCOCC4)ccc3F)cc2N1	.	-70.2*	-4.9%	31.5%	.	12.4%
COc1ccc(CNC(=O)c2cc(-c3cc(C)cc(C)c3O)n[nH]2)cc1	34.3%	-68.5*	?	?	-3.8%	?
COC(=O)c1scc(-c2ccc(C)cc2)c1S(=O)(=O)Nc1ccc(F)cc1F	.	.	-20.2%	.	.	-13.8%
CCN1CCN(c2ccc(S(=O)(=O)N3CCCCC3)cc2NC(=O)c2cccc(C(F)(F)F)c2)CC1	.	-71.5*	18.4µM*	4.0%	.	?
O=C(C[C@H]1CC[C@H](NC(=O)Nc2ccccc2F)[C@@H](CO)O1)NCc1ccc(-c2ccccc2)cc1	.	2.6	-25.3%	.	.	?
